# Among all 53,000 compounds or so, about 900 (1.7%) showed an effect of 50% or more. The sample as a whole holds a higher share of strong results than the screen did.
# Tested on: Mycobacterium tuberculosis
# Experiment: Cornell - Phenotypic assay to identify agents that inhibit growth of Mycobacterium tuberculosis
# Format: functional
# Design: scale not given: direction of the effect not stated beside the values
# Conditions: 10 mM as filed; unlikely as a test dose
row,Compound,Percent Effect [%]
1,Cc1cnn(CC2CN(CCc3cccs3)CCO2)c1 (stereo not drawn),13.16
2,CN(CCN1CCOC1=O)CC(=O)Nc1cc(F)cc(F)c1,-4.563
3,Cc1cc(C)n(CC2CCCN2C(=O)c2ccc3nnc(C)n3c2)n1 (stereo not drawn),12.74
4,Cc1cc2c(=O)n3c(nc2s1)CCN(C(=O)c1sc(C)nc1C)CC3,10.24
5,COc1ccc(-c2nc(CNCCn3cccn3)cs2)cc1,49.39
6,Fc1ccc(C2CCCN2Cc2nnnn2C2CC2)cc1 (stereo not drawn),-22.59
7,CS(=O)(=O)N1CC(c2n[nH]c3ncccc23)C1,-14.19
8,CCc1cn[nH]c1C1CCN(c2cc(C)c3cc(OC)ccc3n2)CC1,4.644
9,O=C(c1cnc(O)cn1)N1C[C@@H]2CC[C@H](C1)N(Cc1ccccc1)C2,9.482
10,Cc1cc(Nc2ccc(F)cn2)cc(C2CCN(Cc3ncc[nH]3)C2)n1 (stereo not drawn),67.32
11,CN1CCCC(c2cncc(-c3cccc(C(F)(F)F)c3)n2)C1 (stereo not drawn),51.88
12,CCCn1c(C)c(CC(=O)NCC(C)O)c2c1CC(C)(C)CC2=O (stereo not drawn),21.56
13,Cc1cc(CN2CCCC2)cc(Oc2nc(C)cnc2C)c1,-0.05473
14,Cc1ccc(CN2Cc3c(C(=O)N4CCOCC4)nn(C)c3C2)s1.O=C(O)C(F)(F)F,15.84
15,Cc1nc(N2CCOCC2)nc2c1CCN(C(=O)C1CCCCC1)CC2,34.6
16,CCc1ccccc1-n1nnc(C(=O)O)c1-c1ccccn1,8.629
17,COc1cccc(N2CCC(N3C[C@@H](NC(C)=O)[C@H](C(C)C)C3)CC2)c1,34.03
18,O=C(c1cc2cccc(F)c2[nH]1)N1C[C@@H](O)[C@H](N2CCCC2)C1,36.56
19,COCCN1CCC2(CC1)CN(C(=O)Cc1cccnc1)CCO2.O=C(O)C(F)(F)F.O=C(O)C(F)(F)F,26.19
20,CN(C)C(=O)CN1CCN(c2cc(N3CCCC3CO)ncn2)CC1 (stereo not drawn),1.672
21,Cc1noc(CCCNC(=O)CNC(=O)c2cc3ccccc3[nH]2)n1,17.25
22,Cc1c(CN2C[C@@H](O)[C@H](Oc3cccc(F)c3)C2)cnn1C,-27.75
23,C[C@H](NC(=O)OC(C)(C)C)c1nnc(S(=O)(=O)Cc2cccc(F)c2)o1,-26.24
24,O=C(O)[C@H]1CN(Cc2ccccc2)C[C@@H]1C(=O)c1ccccc1,51.09
25,O=C(O)C(F)(F)F.O=C(O)C(F)(F)F.c1coc(CN2C[C@@H]3CCCO[C@@H]3[C@H](N3CCCC3)C2)c1,-1.356
26,COc1ccc(N2CCC(NC(=O)c3sccc3C)CC2)cc1,-7.923

row,Compound,Percent Effect [%]
1,Cc1nccc(CC2COCCN(c3cnccn3)C2)n1 (stereo not drawn),-7.582
2,Cc1cc(NC(=O)CN2CCN(c3nccs3)C(C)C2)on1 (stereo not drawn),22.95
3,CCSc1nnc(N(CCC#N)CCC#N)s1,19.26
4,CCOc1cc([C@@H]2N[C@H](c3nccs3)Cc3ccsc32)ccc1OC,39.28
5,CCCn1cc(C(=O)N2CCCC2(C)c2nc(C)cc(N)n2)cn1 (stereo not drawn),-4.951
6,Cc1nccn1CCCn1cncc1-c1ccc2c(c1)CCCN2C.Cl,0.2069
7,COCCNC(=O)c1c(-n2cnnn2)sc2c1CCCC2,24.57
8,Cc1csc(N2CCN(Cc3cccnc3)CC2C)n1 (stereo not drawn),17.54
9,Br.Cc1ccc(N(CC(=O)c2ccc(Br)cc2)C2=NCCCCC2)cc1,102.8
10,c1cnc(N2CCOCC3(CCCN(c4nncs4)C3)C2)cn1 (stereo not drawn),-8.424
11,CCN(CC)S(=O)(=O)N1CC[C@H](c2ccccc2)[C@@H]2[C@H]1CCCCN2C,1.905
12,O=C(c1cc(-c2ccn(CC3CC3)n2)n2ccccc12)N1CCOCC1,96.99
13,COCCNc1cc(-c2ccccc2S(N)(=O)=O)c2cc[nH]c2n1,21.18
14,Cc1n[nH]c(C)c1CCC(=O)N[C@@H]1CCC[C@@H](Oc2ccccc2)[C@@H]1O,-14.05
15,CCN1CC(COC(=O)c2ccccc2Cl)CC1=O (stereo not drawn),9.93
16,COc1ccc(C(=O)N2CCOC(Cc3cccc(C(F)(F)F)c3)C2)o1 (stereo not drawn),107.3
17,Cc1ccn(-c2ccccc2NCc2cccnc2)n1,-17.76
18,Cc1c(Br)cccc1C(=O)Nc1cc(C(N)=O)n(C)c1,2.948
19,CN(CCc1nccs1)C(=O)CC1(O)CCCCC1,19.59
20,Cc1nn(Cc2ccc(F)cc2)c2[nH]nc(N)c12,41.44
21,CCOc1cccc(COC(=O)c2cscn2)n1,94.28
22,CCn1cnnc1C1CCN(C(=O)c2cccc(C)c2C)CC1,-30.53
23,Cc1nc([C@@H]2C[C@@H]3CCN(C(=O)Cc4cccc(F)c4)C[C@H]3O2)no1,16.61
24,Cc1cccc(C2CCCCCN2Cc2cn(C)nc2C)c1 (stereo not drawn),15.03
25,O=C(NCC(F)(F)F)c1coc(COc2cccc(F)c2)n1,71.66
26,CCc1ccc(CN(C)C(=O)C(c2ccccc2F)N(C)C)nc1 (stereo not drawn),0.2159

row,Compound,Percent Effect [%]
1,COCCCn1c(CN2CCSCC2)cnc1S(=O)(=O)C1CCCC1,27.36
2,O=C(O)C(F)(F)F.O=C(O)C(F)(F)F.c1nc(CN2CCC3(CC2)COCCN3CC2CC2)c[nH]1,14.15
3,CC1Cc2cc(-c3cncn3CC(=O)NC(C)(C)C)ccc2N1C.Cl (stereo not drawn),-2.378
4,O=c1n(Cc2ccc(F)cc2)nc2ncccn12,-16.62
5,O=C(CCCOc1ccccc1)N1CCCC1Cn1cccn1 (stereo not drawn),-5.631
6,CC(C)c1cc(C(=O)N2CCN(Cc3ccsc3)CC2)n[nH]1,50.59
7,Cc1nc(CN2CCC3(CC2)NC(=O)CC3c2ccncc2)cs1.O=C(O)C(F)(F)F.O=C(O)C(F)(F)F (stereo not drawn),21.18
8,CCc1ncc(S(C)(=O)=O)c(C2CCCNC2)n1 (stereo not drawn),21.49
9,O[C@@H]1C[C@H]2CN(Cc3ccccc3Cl)[C@H](Cc3ccccc3)CN2C1,13.61
10,COc1ccc(C2CN(c3ncccn3)CCN2C(C)=O)cc1 (stereo not drawn),-24.16
11,CC1CCN(c2ncc(-c3ccccc3F)c(-c3nccn3C)n2)CC1,-10.24
12,Nc1no[n+]([O-])c1C(=O)NCc1ccccn1,-59.59
13,COCC1CN(Cc2ccc(OC)cc2)Cc2nn(C)cc21.O=C(O)C(F)(F)F (stereo not drawn),102.7
14,N#Cc1ccc(C(=O)O)nc1/C=C/c1cccc(Cl)c1,-13.81
15,Cc1ccc(CN2CCN(c3ccc(F)cn3)CC2=O)cc1C,39.83
16,Cc1csc(C(Cc2ccsc2)NC(=O)CN(C)Cc2cccnc2)n1.Cl (stereo not drawn),14.48
17,COc1ccc(NC(=O)C(c2ccc(OC)cc2)N2CCOCC2)cc1 (stereo not drawn),-0.3618
18,CC(C)N1CC(n2ccnc2-c2nccn2C)CC1=O (stereo not drawn),-23.92
19,COc1ccnc(N2CCN(C(=O)N3CCOCC3)CC2)n1,-8.776
20,COCCN1CCN(Cc2nc(-c3ccoc3)no2)CC1,-27.89
21,O=C(Nc1cccc(F)c1)NC1CCN(Cc2ccncc2)CC1,26.05
22,CCC(=O)NC(Cc1cc(N(C)C)nc(C2CC2)n1)c1ccccc1 (stereo not drawn),47.48
23,CSCC[C@H](NC(=O)CCn1ccc2c(Cl)cccc21)C(=O)O,15.96
24,COc1ccc(NC(=O)CNc2cccc3c2CCCC3)c(OC)c1,76.54
25,Cc1ccc(CSc2nc(N)cc(NCCC(=O)N3CCCC3)n2)cc1,88.28
26,CNC(=O)C1CN(Cc2ccc(C#N)cc2F)c2ccccc2O1 (stereo not drawn),105.9

row,Compound,Percent Effect [%]
1,COc1ccc(Cl)cc1CCNC(=O)NCc1ccncc1,59.54
2,O=C(Nc1cccs1)N1CC(c2nc(C3CC3)no2)C1,107.8
3,Cc1ccc(CN2CCN(CC3CC3)[C@@H]3CS(=O)(=O)C[C@@H]32)cc1C,21.5
4,O=S(=O)(Nc1cnc(N2CCOCC2)nc1)c1cccc(F)c1,17.36
5,COc1ccccc1-c1cc(NC(=O)COCC2CC2)[nH]n1,43.6
6,Cn1ccc2c(-c3cc(N4CCCCC4)ncn3)ccnc21,-7.071
7,CN(C)c1cc2c(nn1)CCN(C(=O)C1CCc3ccccc31)C2 (stereo not drawn),-36.17
8,Cc1c(C(=O)N2CCN(c3ccccn3)CC2)n(C)c2ccc(Cl)cc12,56.67
9,COc1cn(-c2ccccc2)nc1C(=O)NCCN1CCCC(C)C1 (stereo not drawn),-24.88
10,O=C(O)C(F)(F)F.c1cnc(N2CCO[C@H]3[C@H](OCC4CCOCC4)CC[C@@H]32)nc1,-2.783
11,CC(C)c1ccc(NC(=O)Cn2cc(I)cn2)cc1,64.63
12,COCc1cc(N2CCN(C3CCCCC3)CC2)n2nccc2n1,6.435
13,O=C(O)C(F)(F)F.O=C1Nc2ccccc2C12CCN(Cc1nccs1)CC2,-8.416
14,COc1ccc(-c2nc(CCNCc3ccncc3)co2)cc1,44.79
15,CCS(=O)(=O)N1CCC2(CC1)CN(c1cccnc1)C(=O)CO2.O=C(O)C(F)(F)F,-1.862
16,CN(Cc1cccc(F)c1)C(=O)CN1CCCCC1Cn1cncn1 (stereo not drawn),-21.34
17,O=C(CNc1ccc(OCC2CCOCC2)cc1)NCc1ccco1,31.46
18,COc1ccc(NC(=O)Cn2nc(C)c(C)cc2=O)c(OC)c1,11.71
19,CC1CCC(NS(=O)(=O)CC(=O)Nc2ccccc2N2CCCC2)CC1 (stereo not drawn),81.68
20,CCc1c(C)sc(NC(=O)CN2CCN(CC)CC2)c1C(=O)OC,85.25
21,CCS(=O)(=O)NCCCNc1cc(N2CCCC2CO)ncn1 (stereo not drawn),22.16
22,COc1ccc(CN2CCC3(CCCN(C)C3=O)C2)c(Cl)c1OC (stereo not drawn),41.14
23,Cc1noc(C)c1C(=O)N1CCCC1(C)C(=O)NC1CCCC1 (stereo not drawn),-3.819
24,c1nc(-c2nc(C3CCOC3)no2)cs1 (stereo not drawn),-30.96
25,CN(C)c1ncccc1CNC(=O)CCNc1ncccn1,29.98

# From ChEMBL document CHEMBL3988442, “University of Dundee, Small-Polar-MMV Screening Library” (2021)
